Bioassay records as filed in PubChem.
Insulin prom inh = inhibitors of insulin promoter-driven GFP, primary screen, imaging, TRM-6 cells (human fetal islet line), eGFP reporter, cell count; reporter expression induced with tamoxifen; inhibition, % at 2 µM; 130,000 compounds, 0.9% hits; AID 1273, 2008;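 active = inhibition above the mean plus 3 SD, with well images judged a real hit on visual review, cut at about 60% in these data, passing the limit was not always enough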
WT yeast gro inh = growth inhibition of WT strain, primary screen, mitochondrial fusion inhibitor project, WT and mutant strains, chemical genetic; mitochondrial fusion phenotypic screen; inhibition, % at 10 µM; 190,000 compounds, 2.1% hits; in the data active = inhibition above about 58%; tested in S. cerevisiae
Lmaj promast = Leishmania major promastigote growth inhibition, primary screen; inhibition, % at 10 µM; AID 1063, 2008; Leishmania major promastigotes, resazurin fluorescence viability; 200,000 compounds, 9% hits; in the data active = inhibition above about 50%;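 note: promastigotes grown with compound for 44 hours at 28 °C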
Cl transport mod = KCC2 cotransporter modulators, thallium flux, primary screen, cell-based, HEK293 KCC2, FluoZin-2 fluorescence, MLSMR; Solute carrier family 12 member 5 (Homo sapiens), Q9H2X9; KCC2 cells, thallium flux FluoZin-2 fluorescence; B-score of Tl+ flux slope (higher = more flux/activation; lower = inhibition) at 10 µM; 190,000 compounds, 2.2% hits; AID 1456, 2008;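 active = thallium flux slope and its plate-corrected score both differing from the plate sample mean at a set confidence after two filtering rounds, in either direction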;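 note: slope of fluorescence scaled to starting intensity during 10 to 20 s after thallium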
Ins promoter up = insulin promoter activators in MIN6 cells, imaging, high-content screening, mouse beta cells; MIN6 insulin promoter-GFP reporter; stronger effect = higher value; z-score at 5 µM; 190,000 compounds, 0.3% hits;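 active = z-score above 3 at 5 µM with at least 500 cells counted in the well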
ROMK primary = ROMK potassium channel modulators, primary screen, cell-based, thallium flux, MLSMR library | Tet-inducible ROMK, thallium flux fluorescence; actives lie on both sides | B-score at 10 µM | 130,000 compounds, 2% hits;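 active = signal ratio slope over the read window, or its plate-corrected B-score, at least 3 SD from the plate mean, either direction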;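 note: B-score of the F/F0 ratio slope over 7 to 12 s after thallium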
Large screens that a line does not name were inactive. A selection: hits, their analogues and other compounds. The true share with any hit is near 12%.

CCSc1nnc(-c2ccc(Cl)cc2)c2ccccc12	none
O=C(CSc1ncnc2scc(-c3ccccc3)c12)NC1CCS(=O)(=O)C1 (centres undefined)	none (no result: Insulin prom inh, WT yeast gro inh, Lmaj promast, ROMK primary)
CCOc1ccc(NC(=S)N2CCN(CCN3C(=O)c4cccc5cccc(c45)C3=O)CC2)cc1	Lmaj promast 71 (no result: Ins promoter up)
C=C1CC(C)OC(c2ccccc2OCC(O)CN2CCCCC2)C1 (centres undefined)	none (no result: Cl transport mod, ROMK primary)
O=C1CC(c2cccc([N+](=O)[O-])c2)c2c(ccc3ccccc23)N1 (centres undefined)	Lmaj promast 100
Cc1ccc(S(=O)(=O)c2c(N)n(/N=C/c3ccco3)c3nc4ccccc4nc23)cc1C	Lmaj promast 78.7 (no result: Ins promoter up, ROMK primary)
Cn1c(=O)[nH]c(=O)c2c1nc(Br)n2C/C=N/NC(=O)c1ccccc1	none (no result: Insulin prom inh, WT yeast gro inh, Lmaj promast, ROMK primary)
COc1ccccc1OCCCOc1c(C)cc(C)cc1Br	none (no result: ROMK primary)
CCOC(=O)C1=C(C)N=c2s/c(=C3/C(=O)Nc4ccccc43)c(=O)n2C1c1ccc(C)cc1 (centres undefined)	Lmaj promast 54.3 (no result: Ins promoter up, ROMK primary)
c1csc(CSc2nnc3sc4ccccc4n23)c1	none (no result: ROMK primary)
CC1(C(=O)NC2CCCCC2)CCC(=O)N1Cc1ccc2c(c1)OCO2 (centres undefined)	none (no result: Insulin prom inh, WT yeast gro inh, Lmaj promast)
Cc1onc(-c2ccccc2)c1C(=O)NC(=S)NNC(=O)c1ccccc1O	Lmaj promast 67 (no result: ROMK primary)
Cc1nc2cccc(C)n2c(=O)c1Cl	none
O=C(Nc1ccc(N2CCOCC2)c(Cl)c1)c1ccco1	none (no result: Cl transport mod)
Cc1ccsc1CN1CCC(C(=O)NCc2ccccc2Cl)CC1	Lmaj promast 91.7 (no result: Cl transport mod)
COc1ccccc1NCC(=O)N/N=C/c1sccc1C	none (no result: Insulin prom inh)
O=C(Cc1cccs1)N/N=C\c1ccc([N+](=O)[O-])s1	Lmaj promast 100.3 (no result: Insulin prom inh)
CCN(CC)c1nc2c3c(nc4c(c3c1C#N)CC(=O)N4c1ccc(Cl)cc1)NC(C)=N2	Lmaj promast 56 (no result: Insulin prom inh, ROMK primary)
CCN1C(=O)c2cccc3c(S(=O)(=O)NCCc4c[nH]c5ccccc45)ccc1c23	Lmaj promast 98.8 (no result: Ins promoter up)
CN(C)C(C(=O)NC1CCCCC1)c1ccc(Cl)cc1 (centres undefined)	none (no result: Insulin prom inh, ROMK primary)
Cc1[nH]n(-c2cccc(Cl)c2)c(=O)c1-c1ccccc1	none (no result: Cl transport mod, Ins promoter up, ROMK primary)
CC1CCN(C(=S)c2cn(Cc3ccccc3F)c3ccccc23)CC1	WT yeast gro inh 74 (no result: ROMK primary)
NS(=O)(=O)c1ccc(NC(=O)COC(=O)C2(c3ccccc3F)CCCC2)cc1	none (no result: Insulin prom inh, Ins promoter up, ROMK primary)
N#C/C(=C/c1ccc(N2CCCCC2)cc1)c1cccc(F)c1	Lmaj promast 99 (no result: Insulin prom inh)
CC(C)(C)Cc1nnc(NC(=O)Cc2ccc([N+](=O)[O-])cc2)s1	none
Cc1ccc(-c2nc3ncccc3o2)cc1NC(=O)CC(C)C	Lmaj promast 92 (no result: Insulin prom inh)
Cc1ccc(O)c(C(=O)c2cnc3c(c2)c(=O)n(C)c(=O)n3C)c1	none
COCCNc1oc(-c2ccc(Cl)cc2)nc1C#N	none (no result: Insulin prom inh)
CSc1ccc(C(=O)NCC(=O)O)cc1[N+](=O)[O-]	none (no result: Insulin prom inh, WT yeast gro inh, Lmaj promast, ROMK primary)
COc1cc(N=c2ssnc2Cl)cc(OC)c1	none (no result: ROMK primary)
Cc1ccc(C2(CCNCc3ccc(N(C)C)cc3)CCOC(C(C)C)C2)cc1 (centres undefined)	Lmaj promast 100 (no result: Insulin prom inh)
COc1ccc(CCNS(=O)(=O)c2ccc(OC)cc2)cc1	WT yeast gro inh 74.3 (no result: ROMK primary)
Cc1c(NC(=O)C(C)OC(=O)c2ccc([N+](=O)[O-])s2)c(=O)n(-c2ccccc2)n1C (centres undefined)	Lmaj promast 77
COc1ccc(NC(=O)Cn2c(-c3ccccc3)cn(-c3ccc(C)cc3)c2=O)cc1	none (no result: Insulin prom inh)
Cn1ncc2c1ncn1nc(CCc3ccccc3)nc21	Ins promoter up 3.6 (no result: Insulin prom inh, Cl transport mod)
CCn1c2ccccc2c2cc(CN3CCN(S(=O)(=O)CC)CC3)ccc21	none
COCCn1nnnc1C(c1cccs1)N1CCN(c2nc3ccccc3s2)CC1 (centres undefined)	Lmaj promast 95 (no result: Cl transport mod)
O=C(O)C1Sc2[nH]c(=O)sc2C2c3ccc(O)cc3OC(=O)C12 (centres undefined)	none (no result: Insulin prom inh)
COc1nc(Nc2ccc([N+](=O)[O-])cc2)nc(NC(C)C)n1	Lmaj promast 97
c1ccc(OCCCCn2cnc3ccccc32)cc1	none (no result: ROMK primary)
CC[n+]1c(/C=C/Nc2ccccc2)oc2ccccc21	Lmaj promast 96
COc1ccc([N+](=O)[O-])cc1NC(=O)c1cn(-c2ccc(Cl)cc2)c(=O)c2ccccc12	Lmaj promast 60
C=CCc1cccc(CNc2nc3ccccc3n2CCC)c1O	WT yeast gro inh 59
